Inconclusive results are not listed. Where a call stands in place of a potency, no number is given. The source holds several records for some structures; these can differ, active in one and inactive in another. Calls of active or inactive are those of the source. Calls follow the shape of the dose curve; as a rule, active = well fitted curve in the direction sought with a large enough effect in the repeat runs; inconclusive = weak or mixed curves; inactive = no such curve, though single readings can be large; an effect the other way counts as inactive or inconclusive.
Test system: not listed separately
Test: Caspase-3/7 induction in CHO-K1 cells by small molecules, qHTS assay (AID 1346980); also: nearly all actives have a fitted effect of over 15% in size
Details: CHO-K1 caspase-3/7 induction, Caspase-Glo luminescence, 17 h; series mostly up to 92.4 µM
Outline: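 Luminescent Caspase-Glo 3/7 read (30min, room temperature) quantified apoptosis induction. Cells were wild-type CHO-K1, treated with compound for 17hr at 37 C and 5% CO2.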
Potency is read from the fitted curve at half-maximal effect.

Structure (SMILES)	Potency
O=C(O)c1ccccc1C(=O)Nc1cccc2ccccc12	inactive
CNC(C)Cc1ccccc1OC (stereo not given)	inactive
COC(=O)C(C)N(C(=O)Cc1ccccc1)c1c(C)cccc1C (stereo not given)	inactive
CC(C)=CCOc1c2occc2cc2ccc(=O)oc12	inactive
CCCCNP(N)(N)=S	inactive
COC(=O)C(Br)CBr (stereo not given)	inactive
Cc1ccc2ccccc2c1	inactive
COC(C)(C)CCC[C@H](C)C/C=C/C(C)=C/C(=O)OC(C)C	inactive
COC(N)=O	inactive
CCCC(=O)Cl	inactive
NC(=O)CI	inactive
CCBr	inactive
NNC(=O)c1cccnc1	inactive
Cc1cc(=O)[nH]o1	inactive
N#CCc1ccccc1	inactive
CC(Cl)Cl	inactive
CCCN(CCCl)c1c([N+](=O)[O-])cc(C(F)(F)F)cc1[N+](=O)[O-]	inactive
COc1cc(CC(C)N)cc2c1OCO2 (stereo not given)	inactive

Structure (SMILES)	Potency
CCOP(=O)(OCC)SCCSCC	inactive
CCCCCCC#N	inactive
CC(C)(C)C(O)C(Oc1ccc(Cl)cc1)n1cncn1 (stereo not given)	inactive
NC(=O)C(Cl)(Cl)Cl	inactive
Brc1ccc(Oc2ccccc2)cc1	inactive
CCOP(O)OCC	inactive
Cc1ccc(N)cc1C	inactive
O=C(NC(=O)c1c(F)cccc1F)Nc1cc(Cl)c(Oc2ncc(C(F)(F)F)cc2Cl)c(Cl)c1	inactive
CCCN(CC1CC1)c1c([N+](=O)[O-])cc(C(F)(F)F)cc1[N+](=O)[O-]	inactive
C=CCC1([C@H](C)CCC)C(=O)NC(=O)NC1=O	inactive
CCCCCCCCCCOC(=O)c1ccccc1C(=O)OCCCCCCCCCC	inactive
O=NN1CCCCCC1	inactive
C=CCCl	inactive
IC(I)=C(I)I	4.86 µM (active)
CC1(C)[C@H](C=C(Cl)Cl)[C@@H]1C(=O)O[C@@H](C#N)c1cccc(Oc2ccccc2)c1	inactive
C=CC(=O)OC(C)(C)C	inactive
CCOP(=S)(OCC)Oc1nc(Cl)c(Cl)cc1Cl	inactive

Test system: not listed separately
Test: Caspase-3/7 induction in HepG2 cells by small molecules, qHTS cell viability counter screen (AID 1346981); also: nearly all actives have a fitted effect of over 30% in size
Details: CellTiter-Fluor fluorescence, 17 h; series mostly up to 92.4 µM
Outline: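 After a 5-hr attachment period at 37 C and 5% CO2, wild-type HepG2 cells received compounds in DMSO. Sixteen hours later CellTiter-Fluor was dispensed and the fluorescent signal quantified after a further hour.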

Structure (SMILES)	Potency
O=C(O)c1ccccc1C(=O)Nc1cccc2ccccc12	inactive
CNC(C)Cc1ccccc1OC (stereo not given)	inactive
COC(=O)C(C)N(C(=O)Cc1ccccc1)c1c(C)cccc1C (stereo not given)	inactive
CC(C)=CCOc1c2occc2cc2ccc(=O)oc12	inactive
CCCCNP(N)(N)=S	inactive
COC(=O)C(Br)CBr (stereo not given)	inactive
Cc1ccc2ccccc2c1	inactive
COC(C)(C)CCC[C@H](C)C/C=C/C(C)=C/C(=O)OC(C)C	inactive
COC(N)=O	inactive
CCCC(=O)Cl	inactive
NC(=O)CI	inactive
CCBr	inactive
NNC(=O)c1cccnc1	inactive
Cc1cc(=O)[nH]o1	inactive
N#CCc1ccccc1	inactive
CC(Cl)Cl	inactive
CCCN(CCCl)c1c([N+](=O)[O-])cc(C(F)(F)F)cc1[N+](=O)[O-]	inactive
COc1cc(CC(C)N)cc2c1OCO2 (stereo not given)	inactive

Structure (SMILES)	Potency
CCOP(=O)(OCC)SCCSCC	inactive
CCCCCCC#N	inactive
CC(C)(C)C(O)C(Oc1ccc(Cl)cc1)n1cncn1 (stereo not given)	inactive
NC(=O)C(Cl)(Cl)Cl	inactive
Brc1ccc(Oc2ccccc2)cc1	inactive
CCOP(O)OCC	inactive
Cc1ccc(N)cc1C	inactive
O=C(NC(=O)c1c(F)cccc1F)Nc1cc(Cl)c(Oc2ncc(C(F)(F)F)cc2Cl)c(Cl)c1	inactive
CCCN(CC1CC1)c1c([N+](=O)[O-])cc(C(F)(F)F)cc1[N+](=O)[O-]	inactive
C=CCC1([C@H](C)CCC)C(=O)NC(=O)NC1=O	inactive
CCCCCCCCCCOC(=O)c1ccccc1C(=O)OCCCCCCCCCC	inactive
O=NN1CCCCCC1	inactive
C=CCCl	inactive
IC(I)=C(I)I	68.6 µM (active)
CC1(C)[C@H](C=C(Cl)Cl)[C@@H]1C(=O)O[C@@H](C#N)c1cccc(Oc2ccccc2)c1	inactive
C=CC(=O)OC(C)(C)C	inactive
CCOP(=S)(OCC)Oc1nc(Cl)c(Cl)cc1Cl	inactive

Biological target: Nuclear receptor subfamily 1 group I member 2 (Homo sapiens) (UniProt O75469)
Test: Human pregnane X receptor (PXR) small molecule agonists, qHTS assay (AID 1346982); also: nearly all actives have a fitted effect of over 35% in size
Details: PXR-Luc HepG2, CYP3A4 luciferase reporter, 24 h; series mostly up to 92.4 µM
Outline: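 Tox21 qHTS; PXR-Luc HepG2; compounds pinned from DMSO; 24 hr, 37 C; ONE-Glo luciferase detection, 30 min room temperature.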

Nuclear receptor subfamily 1 group I member 2 (Homo sapiens), sequence (O75469 whole entry, looked up): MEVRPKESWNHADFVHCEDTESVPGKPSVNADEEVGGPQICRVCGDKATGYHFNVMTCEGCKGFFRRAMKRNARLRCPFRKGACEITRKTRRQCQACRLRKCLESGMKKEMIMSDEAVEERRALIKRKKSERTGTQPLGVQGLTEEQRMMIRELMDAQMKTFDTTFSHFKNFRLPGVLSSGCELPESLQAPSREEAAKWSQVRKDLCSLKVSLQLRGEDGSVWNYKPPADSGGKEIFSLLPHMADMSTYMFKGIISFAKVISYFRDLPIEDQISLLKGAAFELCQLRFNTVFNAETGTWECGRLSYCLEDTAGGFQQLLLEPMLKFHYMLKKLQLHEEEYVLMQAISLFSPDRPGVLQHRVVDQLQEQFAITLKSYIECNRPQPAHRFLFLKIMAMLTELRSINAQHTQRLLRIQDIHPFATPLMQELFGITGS

Structure (SMILES)	Potency
O=C(O)c1ccccc1C(=O)Nc1cccc2ccccc12	38.6 µM (active)
CNC(C)Cc1ccccc1OC (stereo not given)	inactive
COC(=O)C(C)N(C(=O)Cc1ccccc1)c1c(C)cccc1C (stereo not given)	10.9 µM (active)
CC(C)=CCOc1c2occc2cc2ccc(=O)oc12	inactive
CCCCNP(N)(N)=S	inactive
COC(=O)C(Br)CBr (stereo not given)	inactive
Cc1ccc2ccccc2c1	inactive
COC(C)(C)CCC[C@H](C)C/C=C/C(C)=C/C(=O)OC(C)C	24.3 µM (active)
COC(N)=O	inactive
CCCC(=O)Cl	inactive
NC(=O)CI	69.1 µM (active)
CCBr	inactive
NNC(=O)c1cccnc1	27.4 µM (active)
Cc1cc(=O)[nH]o1	inactive
N#CCc1ccccc1	inactive
CC(Cl)Cl	inactive
CCCN(CCCl)c1c([N+](=O)[O-])cc(C(F)(F)F)cc1[N+](=O)[O-]	21.7 µM (active)
COc1cc(CC(C)N)cc2c1OCO2 (stereo not given)	inactive

Structure (SMILES)	Potency
CCOP(=O)(OCC)SCCSCC	58.3 µM (active)
CCCCCCC#N	inactive
CC(C)(C)C(O)C(Oc1ccc(Cl)cc1)n1cncn1 (stereo not given)	4.33 µM (active)
NC(=O)C(Cl)(Cl)Cl	inactive
Brc1ccc(Oc2ccccc2)cc1	inactive
CCOP(O)OCC	inactive
Cc1ccc(N)cc1C	49 µM (active)
O=C(NC(=O)c1c(F)cccc1F)Nc1cc(Cl)c(Oc2ncc(C(F)(F)F)cc2Cl)c(Cl)c1	8.27 µM (active)
CCCN(CC1CC1)c1c([N+](=O)[O-])cc(C(F)(F)F)cc1[N+](=O)[O-]	19.3 µM (active)
C=CCC1([C@H](C)CCC)C(=O)NC(=O)NC1=O	inactive
CCCCCCCCCCOC(=O)c1ccccc1C(=O)OCCCCCCCCCC	inactive
O=NN1CCCCCC1	inactive
C=CCCl	inactive
IC(I)=C(I)I	4.86 µM (active)
CC1(C)[C@H](C=C(Cl)Cl)[C@@H]1C(=O)O[C@@H](C#N)c1cccc(Oc2ccccc2)c1	4.33 µM (active)
C=CC(=O)OC(C)(C)C	inactive
CCOP(=S)(OCC)Oc1nc(Cl)c(Cl)cc1Cl	17.3 µM (active) and inactive
